# In the supplement of paper PMC8728848:
# The full list was thinned out, with the strongest signals kept by preference.
# B1: SP16664D-bth-476-27-476 (Bacteroides thetaiotaomicron) (protein)
# chain: DDLEVGKNIDESAYSGIYENNAYLRDGKSNLVSKVVELHGETYATTVKMGLSKTPNTATSAKVKIDAAYLETYNKAHNTDFALYPQDLVTFANEGILTVNANTKSAEVEMTIRAGEGLQEDKTYAIPVAISDQSSDITIKDEDAKHCIYLVKDMRNAGDAYKGEGVMQGYLFFEVNDVNPLNTLSFQLENGKLLWDVVVLFAANINYDAEAGRPRVQCNPNVQYLLDNNETLLQPLRRRGVKVLLGLLGNHDITGLAQLSEQGAKDFAREVAQYCKAYNLDGVNYDDEYSNSPDLSNPSLTNPSTAAAARLCYETKQAMPDKLVTVFDWGQMYGVATVDGVDAKEWIDIVVANYGSAAYPIGQMTKKQCSGISMEFNLGGGGSLSASKAQSMIDGGYGWFMGFAPSPAKYGSVFSRLQGGGEVLYGSNVAAPTIFYKKNDPTPYKYPDDL
# Assays:
# Test in all cases: glycan array binding signal (z-score within array); higher = stronger binding
# Details in all cases: glycan notation: IUPAC condensed, linker removed
# [1] = biological target: Fuc(a1-2)Gal
# In short: (§1)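 The Consortium for Functional Glycomics database supplied 3228 glycan arrays, of which those lacking an available protein sequence were dropped. The binding signal, a within-array Z-score, was averaged across arrays of the same protein sequence and across linkers. Negative scores can be read as non-binding.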
# [2] = biological target: Fuc(a1-2)Gal(b1-4)Glc6S
# In short: as §1
# [3] = biological target: Fuc(a1-2)Gal(b1-4)GlcNAc(b1-2)Man(a1-3)[Fuc(a1-2)Gal(b1-4)GlcNAc(b1-2)Man(a1-6)]Man(b1-4)GlcNAc(b1-4)[Fuc(a1-6)]GlcNAc
# In short: as §1
# [4] = biological target: Fuc(a1-2)Gal(b1-4)GlcNAc(b1-3)GalNAc
# In short: as §1
# [5] = biological target: Fuc(a1-2)Gal(b1-4)[Fuc(a1-3)]GlcNAc(b1-3)GalNAc
# In short: as §1
# [6] = biological target: Fuc(a1-2)Gal(b1-4)[Fuc(a1-3)]GlcNAc(b1-3)[Neu5Ac(a2-6)Gal(b1-4)GlcNAc(b1-6)]Gal(b1-4)Glc
# In short: as §1
# [7] = biological target: Fuc(a1-2)[Gal(a1-3)]Gal(b1-4)GlcNAc(b1-6)GalNAc
# In short: as §1
# [8] = biological target: Fuc(a1-2)[Gal(a1-3)]Gal(b1-4)[Fuc(a1-3)]Glc
# In short: as §1
# [9] = biological target: Fuc(a1-2)[GalNAc(a1-3)]Gal
# In short: as §1
# [10] = biological target: Fuc(a1-3)[Gal(b1-4)]GlcNAc(b1-2)Man(a1-3)[Fuc(a1-3)[Gal(b1-4)]GlcNAc(b1-2)Man(a1-6)]Man(b1-4)GlcNAc(b1-4)GlcNAc
# In short: as §1
# [11] = biological target: Fuc(a1-3)[Gal(b1-4)]GlcNAc(b1-2)Man(a1-3)[Fuc(a1-3)[Gal(b1-4)]GlcNAc(b1-2)Man(a1-6)]Man(b1-4)GlcNAc(b1-4)[Fuc(a1-6)]GlcNAc
# In short: as §1
# [12] = biological target: Fuc(a1-3)[Gal3S(b1-4)]GlcNAc
# In short: as §1
# [13] = biological target: Fuc(a1-4)GlcNAc
# In short: as §1
# [14] = biological target: Fuc(b1-3)GlcNAc
# In short: as §1
# [15] = biological target: Gal(a1-3)Gal(b1-3)GlcNAc
# In short: as §1
# [16] = biological target: Gal(a1-3)Gal(b1-3)GlcNAc(b1-3)GalNAc
# In short: as §1
# [17] = biological target: Gal(a1-3)Gal(b1-4)Glc
# In short: as §1
# [18] = biological target: Gal(a1-3)Gal(b1-4)GlcNAc
# In short: as §1
# [19] = biological target: Gal(a1-3)Gal(b1-4)GlcNAc(b1-3)GalNAc
# In short: as §1
# [20] = biological target: Gal(a1-4)Gal(b1-4)GlcNAc
# In short: as §1
# [21] = biological target: Gal(b1-3)GlcNAc(b1-3)Gal(b1-4)GlcNAc(b1-3)Gal(b1-4)GlcNAc(b1-2)[Gal(b1-3)GlcNAc(b1-3)Gal(b1-4)GlcNAc(b1-3)Gal(b1-4)GlcNAc(b1-6)]Man(a1-6)[Gal(b1-3)GlcNAc(b1-3)Gal(b1-4)GlcNAc(b1-3)Gal(b1-4)GlcNAc(b1-2)Man(a1-3)]Man(b1-4)GlcNAc(b1-4)[Fuc(a1-6)]GlcNAc
# In short: as §1
# [22] = biological target: Gal(b1-3)GlcNAc(b1-3)GalNAc
# In short: as §1
# [23] = biological target: Gal(b1-3)[Fuc(a1-4)]GlcNAc(b1-2)Man(a1-3)[Gal(b1-3)[Fuc(a1-4)]GlcNAc(b1-2)Man(a1-6)]Man(b1-4)GlcNAc(b1-4)[Fuc(a1-6)]GlcNAc
# In short: as §1
# [24] = biological target: Gal(b1-3)[Fuc(a1-4)]GlcNAc(b1-3)Gal(b1-3)[Fuc(a1-4)]GlcNAc
# In short: as §1
# [25] = biological target: Gal(b1-4)Glc
# In short: as §1
# [26] = biological target: Gal(b1-4)GlcNAc(b1-3)Gal(b1-4)GlcNAc(b1-3)Gal(b1-4)GlcNAc
# In short: as §1
# [27] = biological target: Gal(b1-4)GlcNAc(b1-3)Gal(b1-4)GlcNAc(b1-3)Gal(b1-4)GlcNAc(b1-2)[Gal(b1-4)GlcNAc(b1-3)Gal(b1-4)GlcNAc(b1-3)Gal(b1-4)GlcNAc(b1-6)]Man(a1-6)[Gal(b1-4)GlcNAc(b1-3)Gal(b1-4)GlcNAc(b1-3)Gal(b1-4)GlcNAc(b1-2)Man(a1-3)]Man(b1-4)GlcNAc(b1-4)[Fuc(a1-6)]GlcNAc
# In short: as §1
# [28] = biological target: Gal(b1-4)GlcNAc(b1-3)Gal(b1-4)GlcNAc(b1-3)Gal(b1-4)GlcNAc(b1-3)Gal(b1-4)GlcNAc(b1-3)Gal(b1-4)GlcNAc(b1-2)Man(a1-3)[Gal(b1-4)GlcNAc(b1-3)Gal(b1-4)GlcNAc(b1-3)Gal(b1-4)GlcNAc(b1-3)Gal(b1-4)GlcNAc(b1-3)Gal(b1-4)GlcNAc(b1-2)Man(a1-6)]Man(b1-4)GlcNAc(b1-4)[Fuc(a1-6)]GlcNAc
# In short: as §1
# [29] = biological target: Gal(b1-4)GlcNAc(b1-3)Gal(b1-4)GlcNAc(b1-3)GalNAc
# In short: as §1
# [30] = biological target: Gal(b1-4)GlcNAc(b1-3)Gal(b1-4)GlcNAc(b1-3)[Gal(b1-4)GlcNAc(b1-3)Gal(b1-4)GlcNAc(b1-6)]GalNAc
# In short: as §1
# [31] = biological target: Gal(b1-4)GlcNAc(b1-6)GalNAc
# In short: as §1
# [32] = biological target: Gal6S(b1-4)Glc6S
# In short: as §1
# [33] = biological target: GalNAc(b1-3)Gal
# In short: as §1
# [34] = biological target: GalNAc3S(b1-4)GlcNAc
# In short: as §1
# [35] = biological target: GlcA(b1-3)GlcNAc
# In short: as §1
# [36] = biological target: GlcNAc(a1-4)Gal(b1-4)GlcNAc(b1-3)Gal(b1-4)GlcNAc
# In short: as §1
# [37] = biological target: GlcNAc(a1-4)Gal(b1-4)GlcNAc(b1-3)Gal(b1-4)GlcNAc(b1-3)Gal(b1-4)GlcNAc
# In short: as §1
# [38] = biological target: GlcNAc(b1-3)Gal(b1-4)GlcNAc(b1-3)Gal(b1-4)GlcNAc
# In short: as §1
# [39] = biological target: GlcNAc(b1-3)Gal(b1-4)GlcNAc(b1-3)Gal(b1-4)GlcNAc(b1-3)Gal(b1-4)GlcNAc(b1-2)Man(a1-3)[GlcNAc(b1-3)Gal(b1-4)GlcNAc(b1-3)Gal(b1-4)GlcNAc(b1-3)Gal(b1-4)GlcNAc(b1-2)Man(a1-6)]Man(b1-4)GlcNAc(b1-4)[Fuc(a1-6)]GlcNAc
# In short: as §1
# [40] = biological target: GlcNAc(b1-3)[GlcNAc(b1-6)]Gal(b1-4)GlcNAc
# In short: as §1
# [41] = biological target: Neu5Ac(a2-3)Gal
# In short: as §1
# [42] = biological target: Neu5Ac(a2-3)Gal(b1-3)GalNAc6S
# In short: as §1
# [43] = biological target: Neu5Ac(a2-3)Gal(b1-4)GlcNAc(b1-3)Gal(b1-4)[Fuc(a1-3)]GlcNAc
# In short: as §1
# [44] = biological target: Neu5Ac(a2-3)Gal(b1-4)[Fuc(a1-3)]GlcNAc(b1-3)GalNAc
# In short: as §1
# [45] = biological target: Neu5Ac(a2-3)Gal(b1-4)[Fuc(a1-3)]GlcNAc(b1-6)[Gal(b1-3)]GalNAc
# In short: as §1
# [46] = biological target: Neu5Ac(a2-6)Gal(b1-4)GlcNAc(b1-2)Man
# In short: as §1
# [47] = biological target: Neu5Ac(a2-6)Gal(b1-4)GlcNAc(b1-2)Man(a1-3)Man(b1-4)GlcNAc(b1-4)GlcNAc
# In short: as §1
# [48] = biological target: Neu5Ac(a2-6)Gal(b1-4)GlcNAc(b1-2)Man(a1-3)[Gal(b1-4)GlcNAc(b1-2)Man(a1-6)]Man(b1-4)GlcNAc(b1-4)GlcNAc
# In short: as §1
# [49] = biological target: Neu5Ac(a2-6)Gal(b1-4)GlcNAc(b1-2)Man(a1-6)[Man(a1-3)]Man(b1-4)GlcNAc(b1-4)GlcNAc
# In short: as §1
# [50] = biological target: Neu5Ac(a2-6)Gal(b1-4)GlcNAc(b1-2)[Neu5Ac(a2-6)Gal(b1-4)GlcNAc(b1-4)]Man(a1-3)[GlcNAc(b1-4)][Neu5Ac(a2-6)Gal(b1-4)GlcNAc(b1-2)[Neu5Ac(a2-6)Gal(b1-4)GlcNAc(b1-6)]Man(a1-6)]Man(b1-4)GlcNAc(b1-4)GlcNAc
# In short: as §1
# [51] = biological target: Neu5Ac(a2-6)Gal(b1-4)GlcNAc(b1-3)Gal(b1-4)GlcNAc(b1-2)Man(a1-3)[Neu5Ac(a2-6)Gal(b1-4)GlcNAc(b1-3)Gal(b1-4)GlcNAc(b1-2)Man(a1-6)]GalNAc
# In short: as §1
# [52] = biological target: Neu5Ac(a2-6)Gal(b1-4)GlcNAc(b1-6)[Gal(b1-3)GlcNAc(b1-3)]Gal(b1-4)Glc
# In short: as §1
# [53] = biological target: Neu5Ac(a2-6)GalNAc
# In short: as §1
# [54] = biological target: Neu5Ac(a2-6)GalNAc(b1-4)GlcNAc6S
# In short: as §1
# [55] = biological target: Neu5Ac(a2-8)Neu5Ac(a2-8)Neu5Ac(a2-3)[GalNAc(b1-4)]Gal(b1-4)Glc
# In short: as §1
# [56] = biological target: Neu5Gc(a2-8)Neu5Ac(a2-3)Gal(b1-4)GlcNAc
# In short: as §1
binder,measurement,setting,value
B1,glycan array binding signal (z-score),[1],-0.249
same,glycan array binding signal (z-score),[2],0.006
same,glycan array binding signal (z-score),[3],0.161
same,glycan array binding signal (z-score),[4],-0.244
same,glycan array binding signal (z-score),[5],0.134
same,glycan array binding signal (z-score),[6],-0.167
same,glycan array binding signal (z-score),[7],0.007
same,glycan array binding signal (z-score),[8],-0.184
same,glycan array binding signal (z-score),[9],-0.152
same,glycan array binding signal (z-score),[10],0.013
same,glycan array binding signal (z-score),[11],3.02
same,glycan array binding signal (z-score),[12],-0.196
same,glycan array binding signal (z-score),[13],5.19
same,glycan array binding signal (z-score),[14],-0.141
same,glycan array binding signal (z-score),[15],0.314
same,glycan array binding signal (z-score),[16],-0.337
same,glycan array binding signal (z-score),[17],-0.117
same,glycan array binding signal (z-score),[18],-0.212
same,glycan array binding signal (z-score),[19],-0.12
same,glycan array binding signal (z-score),[20],-0.17
same,glycan array binding signal (z-score),[21],0.144
same,glycan array binding signal (z-score),[22],0.061
same,glycan array binding signal (z-score),[23],0.054
same,glycan array binding signal (z-score),[24],1.49
same,glycan array binding signal (z-score),[25],-0.258
same,glycan array binding signal (z-score),[26],0.004
same,glycan array binding signal (z-score),[27],1.01
same,glycan array binding signal (z-score),[28],20
same,glycan array binding signal (z-score),[29],-0.091
same,glycan array binding signal (z-score),[30],-0.045
same,glycan array binding signal (z-score),[31],-0.123
same,glycan array binding signal (z-score),[32],0.344
same,glycan array binding signal (z-score),[33],-0.159
same,glycan array binding signal (z-score),[34],-0.345
same,glycan array binding signal (z-score),[35],-0.153
same,glycan array binding signal (z-score),[36],-0.259
same,glycan array binding signal (z-score),[37],-0.185
same,glycan array binding signal (z-score),[38],0.054
same,glycan array binding signal (z-score),[39],-0.18
same,glycan array binding signal (z-score),[40],-0.212
same,glycan array binding signal (z-score),[41],-0.156
same,glycan array binding signal (z-score),[42],-0.227
same,glycan array binding signal (z-score),[43],0.058
same,glycan array binding signal (z-score),[44],0.765
same,glycan array binding signal (z-score),[45],9.86
same,glycan array binding signal (z-score),[46],-0.235
same,glycan array binding signal (z-score),[47],-0.117
same,glycan array binding signal (z-score),[48],2.55
same,glycan array binding signal (z-score),[49],3.75
same,glycan array binding signal (z-score),[50],2.38
same,glycan array binding signal (z-score),[51],1.28
same,glycan array binding signal (z-score),[52],-0.349
same,glycan array binding signal (z-score),[53],-0.006
same,glycan array binding signal (z-score),[54],-0.065
same,glycan array binding signal (z-score),[55],2.53
same,glycan array binding signal (z-score),[56],-0.114
